Structures are written as SMILES. Where “and” joins values, the source holds several entries; their conditions need not be identical. Equal values may be shown once. The whole screen tested about 16,000 compounds, of which about 2,600 (16%) were called active. Another 20% or so got no clear call; they are omitted. Calls follow the shape of the dose curve; as a rule, active = well fitted curve in the direction sought with a large enough effect; inconclusive = small, poorly fitted or top-dose-only effect, or effect the other way; inactive = no such curve, though single readings can be large or run the other way. These entries were drawn from the full list.
% is scaled to controls: 0 for no effect and ±100 for the full control effect.

The target of this assay is Cytochrome P450 2D6 (Homo sapiens) (UniProt P10635). The assay can be described thus: Cytochrome panel assay with activity outcomes. To be noted: recombinant CYP, pro-luciferin dealkylation, luminescence, p450-cyp2d6; series mostly up to 57.1 µM; activity, negative = inhibition: at the top concentration.
Sequence of Cytochrome P450 2D6 (Homo sapiens) (P10635 whole entry, looked up): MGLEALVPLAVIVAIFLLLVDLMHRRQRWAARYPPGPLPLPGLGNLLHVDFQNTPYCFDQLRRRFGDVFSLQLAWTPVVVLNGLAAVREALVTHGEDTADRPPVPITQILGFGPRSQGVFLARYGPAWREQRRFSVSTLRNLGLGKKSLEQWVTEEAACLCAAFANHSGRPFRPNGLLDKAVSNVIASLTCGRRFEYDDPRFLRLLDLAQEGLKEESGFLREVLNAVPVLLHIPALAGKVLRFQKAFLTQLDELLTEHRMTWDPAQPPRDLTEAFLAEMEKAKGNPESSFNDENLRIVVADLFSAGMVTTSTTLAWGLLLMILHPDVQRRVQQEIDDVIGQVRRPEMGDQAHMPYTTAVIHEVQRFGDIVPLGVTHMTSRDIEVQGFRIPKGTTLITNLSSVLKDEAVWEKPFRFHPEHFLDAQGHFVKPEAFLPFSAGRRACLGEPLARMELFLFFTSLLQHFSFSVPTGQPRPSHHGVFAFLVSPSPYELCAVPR
Consider `C[C@@H](C(=O)Nc1ccc2ccccc2c1)[C@@H]1C[C@@]1(C)[C@@H](NS(=O)(=O)c1ccc2ccccc2c1)c1ccccc1`, for which the “activity, negative = inhibition” value is -9.37% (inactive).

For `Cc1sc2nc(C3CC3)nc(SCC(=O)N3CC(=O)Nc4ccccc43)c2c1C`, the “activity, negative = inhibition” value is -27.5% (inactive). In the case of `CC1=C/C(=C(/c2ccc(O)c(C)c2)c2ccccc2C(=O)O)C=CC1=O`, the AC50 was 1.58 µM (active).

For `C=CCNC(=S)NNc1ncnc2sc3c(c12)CC(C)(C)OC3`, the “activity, negative = inhibition” value was -2.64% (inactive).

On to `CC(=O)Nc1ccc2c(c1)/C(=C/c1ccc([N+](C)(C)C)cc1)c1ccccc1-2`, for which the activity, negative = inhibition was -4.76% [at 11.4 µM] (inactive).

Turning to `CCN=C(Nc1ccc(Cl)cc1)c1cccnc1`, the “activity, negative = inhibition” value is -28.9% (inactive).

Consider `N=C(N)SCCc1cnc[nH]1`, for which the concentration at half-maximal activity (AC50) is 25.1 µM (active) and 6.31 µM (active).

As to `S=c1nc(-c2ccccc2)oc2c1CCCC2`, the “activity, negative = inhibition” value is -16.9% (inactive).

In the case of `N#Cc1ccc(CN2CCC3(CC2)CCN(S(=O)(=O)c2ccccc2)CC3)cc1`, the “activity, negative = inhibition” value was -7.01% (inactive).

`Cc1cc(NC(=O)c2ccco2)ccc1-n1cnnn1`: the “activity, negative = inhibition” value was -7.42% (inactive).

Turning to `O=C(O)c1cc(-c2ccc3cc4c(cc3c2)OCO4)nc2ccccc12`, the activity, negative = inhibition was -6.77% [at 11.4 µM] (inactive).

As to `O=[N+]([O-])c1ccc(N2CCN(CCOc3nonc3-c3ccccc3)CC2)c(Cl)c1`, the half-maximal activity concentration (AC50) is 0.112 µM (active).

`CN1CCN(c2ncnc3ccc(-c4ccc5c(c4)OCO5)cc23)CC1`: the concentration at half-maximal activity (AC50) is 0.251 µM (active).

Take `Cc1ccc(-n2[nH]c(=O)c3cccnc32)cc1`: the “activity, negative = inhibition” value is 17% (inactive).

As for `COc1cccc(Cn2c(=O)cnc3cnc(OC)nc32)c1`, the “activity, negative = inhibition” value was -20.5% (inactive).

On to `COC(=O)Cn1c(CN(Cc2ccccc2)Cc2ccccc2)nc2c1c(=O)[nH]c(=O)n2C`, for which the “activity, negative = inhibition” value is -9.02% (inactive).

For the compound `O=C(O)c1c[nH]c2cc(OCc3ccccc3)ccc2c1=O`, the “activity, negative = inhibition” value is 4.69% [at 11.4 µM] (inactive).

In the case of `Cc1cc(C(F)(F)F)n2nc(-c3cnn(C)c3C(F)(F)F)c(Cl)c2n1`, the “activity, negative = inhibition” value is -26.1% (inactive).

In the case of `Fc1cccc(CSc2ncnc3c2ncn3[C@H]2CCCS2)c1`, the activity, negative = inhibition was 8.45% [at 11.4 µM] (inactive).

On to `CSc1nc(C)cc(Nc2ccc(O)c(CN3CCOCC3)c2)n1`, for which the activity, negative = inhibition is -3.84% [at 11.4 µM] (inactive).

On to `O=c1n(-c2ccccc2)c(=O)n2n1CC[C@H]1/C(=N\OCc3ccccc3)[C@H]3O[C@@H]3[C@@H](O)[C@@H]12`, for which the “activity, negative = inhibition” value was 10.4% [at 11.4 µM] (inactive).

Consider `CCOc1cc(/C=N/O)cc(Cl)c1OC`, for which the “activity, negative = inhibition” value was -0.0031% (inactive).

Regarding `COc1ccc(CCNC(=O)c2ccccc2NC(=O)c2ccco2)cc1OC`, the “activity, negative = inhibition” value was -17.1% (inactive).

Turning to `COc1ccc(C(=O)N2CCC[C@@]3(CCN(Cc4cc(C(F)(F)F)cc(C(F)(F)F)c4)C3)C2)cc1`, the “activity, negative = inhibition” value is -10.6% (inactive).

For the compound `O=c1cnc2cnc(N3CCOCC3)nc2n1Cc1ccc(F)cc1`, the “activity, negative = inhibition” value was -9.25% (inactive).

On to `Cc1ccc(Sc2cc(Cl)nc(N)n2)cc1`, for which the “activity, negative = inhibition” value is 18.5% (inactive).

Regarding `Nc1nc(SCc2ccc([N+](=O)[O-])cc2)c2ncn([C@@H]3O[C@@H](CO)[C@@H](O)[C@H]3O)c2n1`, the “activity, negative = inhibition” value was -4.44% (inactive).

Usually AC50 stands for the midpoint of the concentration-response curve, whichever way the signal moves.

For the compound `CC1CCC(C(=O)O)([C@H](Br)C(=O)O)CC1` (some centres not stated), the activity, negative = inhibition was -1.57% [at 11.4 µM] (inactive).

Consider `NCCNS(=O)(=O)c1ccc(N)cc1`, for which the activity, negative = inhibition was 1.63% [at 11.4 µM] (inactive).

Consider `O=[N+]([O-])c1ccc(/C=N/N/C(=N/c2ccccn2)c2ccccn2)cc1`, for which the “activity, negative = inhibition” value was -12.1% (inactive).

Regarding `CN(C)c1ccc(C(c2ccc(N(C)C)cc2)c2ccc([N+](=O)[O-])cc2)cc1`, the activity, negative = inhibition is 14% [at 11.4 µM] (inactive).

Take `O=C(N/N=C/c1ccc([N+](=O)[O-])o1)c1cc(-c2ccncc2)nc2ccccc12`: the AC50 was 14.1 µM (active).

On to `CC(C)c1cc(C(F)(F)F)nc(NNc2nc(C(C)C)cc(C(F)(F)F)n2)n1`, for which the AC50 is 0.126 µM (active).

As for `COc1ccc2nc3oc(C(=O)NCc4cccs4)cc3cc2c1`, the “activity, negative = inhibition” value was -14% (inactive).

On to `COc1cccc(CNc2ccc(F)c(Cl)c2)c1O`, for which the “activity, negative = inhibition” value is -15.3% (inactive).

As to `COc1ccc(O[C@H]2C=C[C@@H](c3ccccc3)O[C@@H]2CO/N=C(\C)CCN2CCCc3nc(C)c(C)cc32)cc1`, the concentration at half-maximal activity (AC50) was 3.16 µM (active).

For the compound `N[C@@H](CC1=CS(=O)(=O)c2ccc(Cl)cc21)C(=O)O`, the activity, negative = inhibition was -13.3% [at 11.4 µM] (inactive).

With `COc1ccc(N=C2S/C(=C\c3ccc(C)s3)C(=O)N2CC(C)C)cc1`, the “activity, negative = inhibition” value is 1.59% (inactive).

In the case of `Cc1ccc(-n2nnnc2Sc2nc([N+](=O)[O-])nn2C)cc1C`, the “activity, negative = inhibition” value was -18.4% (inactive).

Regarding `O=C(N/N=C\c1cn(-c2ccccc2)nc1-c1ccccc1)c1ccc2c(c1)OCO2`, the “activity, negative = inhibition” value was -17.7% (inactive).

As for `CCC(C)n1c(NC(=O)c2ccccc2)c(C#N)c2nc3ccccc3nc21` (configuration not stated), the “activity, negative = inhibition” value is -25% (inactive).

On to `CC(=C/c1ccccc1)/C=N/n1cnnc1`, for which the “activity, negative = inhibition” value was -4.74% (inactive).

Consider `COc1ccc(-c2coc3cc4oc(=O)cc(C)c4cc23)cc1F`, for which the “activity, negative = inhibition” value was -4.68% (inactive).

Consider `CCOC(=O)c1c(-c2ccccc2)nc2ccc(Cl)cn12`, for which the “activity, negative = inhibition” value is -16.8% (inactive).

For the compound `O=C1COc2ccc(OCc3ccc(F)cc3)cc21`, the “activity, negative = inhibition” value was -20.1% (inactive).

With `N/C(=N\OC(=O)c1cc(-c2ccccc2)nc2ccccc12)c1ccc(Cl)cc1`, the “activity, negative = inhibition” value was -8.2% (inactive).

In the case of `COc1ccc(-c2nc(CSCC(=O)NCC3CCCO3)c(C)o2)cc1OC` (configuration not stated), the “activity, negative = inhibition” value was -17.1% (inactive).

Turning to `C/C(CCN1CCCc2nc(C)c(C)cc21)=N\OC[C@@H](C)[C@H](OCc1ccccc1)C(C)C`, the activity, negative = inhibition is 0.76% [at 11.4 µM] (inactive).

As to `COc1ccc(-c2noc(C3CCCN(C(=O)c4ccccc4OC)C3)n2)cc1OC` (configuration not stated), the “activity, negative = inhibition” value is -13.3% (inactive).

For the compound `O=C(NCc1ccccc1)c1onc(CSc2ccc(F)cc2)c1C(=O)NCCCN1CCOCC1`, the concentration at half-maximal activity (AC50) is 10 µM (active).

As for `CCNc1ncc2nc(-c3ccccc3)c(=O)n(CCc3ccccc3)c2n1`, the AC50 is 10 µM (active).

Take `O=C(O)[C@H]1CCCC[C@@H]1c1c2ccc(=O)c(O)c-2oc2c(O)c(O)ccc12`: the “activity, negative = inhibition” value was -0.179% [at 11.4 µM] (inactive).

The record behind these values is PubChem BioAssay AID1851 (National Center for Advancing Translational Sciences (NCATS), 2009).
